Measurements from the supplement of paper PMC9262897, “Low-cost anti-mycobacterial drug discovery using engineered E. coli” (Nature Communications, 2022).
Structures can show the parent of a compound that is named as a salt. ± gives the standard deviation of the averaged measurements.

These compounds were tested on E. coli TESEC Mtb Asd (assay: growth (OD600 after 10 h); higher = more growth (less inhibition)). Conditions: arabinose induction (level): Low; compound 0.1 mM; raw OD600 reference: median of DMSO wells 0.417, cell-free background 0.041.
Experimental: (§1)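 TESEC E. coli strains in which the native enzyme is deleted and replaced by arabinose-inducible Mtb Asd, DapB, CysH or TrpD, each grown in its selective medium. Strains were screened against the Prestwick library at 0.1 mM and 1% DMSO in 384-well format at low and high arabinose induction. Growth is read as OD600 after 10 h in triplicate.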

| Structure (SMILES) | growth |
| --- | --- |
| Cc1nnc(NS(=O)(=O)c2ccc(N)cc2)s1 [Sulfamethizole] | 0.433 ± 0.018 |
| CCC1=C(C)CN(C(=O)NCCc2ccc(S(=O)(=O)NC(=O)N[C@H]3CC[C@H](C)CC3)cc2)C1=O [Glimepiride] | 0.439 ± 0.052 |
| CC1CC(OC(=O)c2ccccc2O)CC(C)(C)C1 (stereo unspecified) [Homosalate] | 0.332 ± 0.052 |
| CCCN(CCC)C(=O)C(CCC(=O)O)NC(=O)c1ccccc1 (stereo unspecified) [Proglumide] | 0.368 ± 0.053 |
| NCCc1ccc(O)c(O)c1 [Dopamine hydrochloride] | 0.281 ± 0.036 |
| OCCN1CCN(CCCN2c3ccccc3Sc3ccc(Cl)cc32)CC1 [Perphenazine] | 0.0626 ± 0.0018 |
| CCN(CC)CCOC(=O)C1(C2CCCCC2)CCCCC1 [Dicyclomine hydrochloride] | 0.21 ± 0.049 |
| Cc1cc(-c2ccccc2)nnc1NCCN1CCOCC1 [Minaprine dihydrochloride] | 0.342 ± 0.074 |
| CCC1(C)CC(=O)NC1=O (stereo unspecified) [Ethosuximide] | 0.417 ± 0.026 |
| COc1nc(C)nc(Cl)c1NC1=NCCN1 [Moxonidine] | 0.434 ± 0.025 |
| COC(=O)Nc1nc2cc(C(=O)c3cccs3)ccc2[nH]1 [Nocodazole] | 0.415 ± 0.034 |
| CCN(CC)C(=O)/C(C#N)=C/c1cc(O)c(O)c([N+](=O)[O-])c1 [Entacapone] | 0.149 ± 0.029 |
| CCN(CC)CCOC(=O)C(c1ccccc1)C1CCCCC1 (stereo unspecified) [Drofenine hydrochloride] | 0.271 ± 0.017 |
| Cc1c(Cl)cccc1Nc1ncccc1C(=O)O [Clonixin Lysinate] | 0.17 ± 0.0079 |
| Cn1cnc2c1c(=O)[nH]c(=O)n2C [Theobromine] | 0.454 ± 0.03 |
| COc1cc(N)c(Cl)cc1C(=O)NC1CCN(Cc2ccccc2)CC1 [Clebopride maleate] | 0.277 ± 0.036 |
| CCN1CCN(c2cc3c(cc2F)c(=O)c(C(=O)O)cn3C2CC2)CC1 [Enrofloxacin] | 0.0466 ± 0.0016 |
| Nc1ccn([C@H]2CC[C@@H](CO)O2)c(=O)n1 [Zalcitabine] | 0.407 ± 0.035 |
| COCCOC(=O)C1=C(C)NC(C)=C(C(=O)OC(C)C)C1c1cccc([N+](=O)[O-])c1 (stereo unspecified) [Nimodipine] | 0.487 ± 0.0068 |
| C[C@H]1O[C@@H](O[C@H]2[C@@H](O)C[C@H](O[C@H]3[C@@H](O)C[C@H](O[C@H]4CC[C@@]5(C)[C@H](CC[C@@H]6[C@@H]5C[C@@H](O)[C@]5(C)[C@@H](C7=CC(=O)OC7)CC[C@]65O)C4)O[C@@H]3C)O[C@@H]2C)C[C@H](O)[C@@H]1O [Digoxin] | 0.413 ± 0.046 |
| COc1cccc2c1C(=O)c1c(O)c3c(c(O)c1C2=O)C[C@@](O)(C(C)=O)C[C@@H]3O[C@H]1C[C@H](N)[C@H](O)[C@H](C)O1 [Daunorubicin hydrochloride] | 0.0577 ± 0.0054 |
| O=C(CCNNC(=O)c1ccncc1)NCc1ccccc1 [Nialamide] | 0.346 ± 0.062 |
| CC(=O)S[C@@H]1CC2=CC(=O)CC[C@]2(C)[C@H]2CC[C@@]3(C)[C@@H](CC[C@@]34CCC(=O)O4)[C@H]12 [Spironolactone] | 0.313 ± 0.041 |
| CCN1CCCC1CNC(=O)c1cc(S(N)(=O)=O)ccc1OC (stereo unspecified) [Sulpiride] | 0.423 ± 0.023 |
| COc1ncnc(NS(=O)(=O)c2ccc(N)cc2)c1OC [Sulfadoxine] | 0.382 ± 0.062 |
| C[C@@H]1C[C@H]2[C@@H]3C[C@H](F)C4=CC(=O)C=C[C@]4(C)[C@@]3(Cl)[C@@H](O)C[C@]2(C)[C@H]1C(=O)COC(=O)C(C)(C)C [Clocortolone pivalate] | 0.322 ± 0.059 |

These compounds were tested on E. coli TESEC Mtb DapB in the same assay as above. Conditions: arabinose induction (level): High; compound 0.1 mM; raw OD600 reference: median of DMSO wells […], cell-free background 0.041.
Experimental: as §1

| Structure (SMILES) | growth |
| --- | --- |
| O=C1OC(CN2CCOCC2)CN1/N=C/c1ccc([N+](=O)[O-])o1 (stereo unspecified) [Furaltadone hydrochloride] | 0.0577 ± 0.0081 |
| CN(C)CCCN1c2ccccc2CCc2ccccc21 [Imipramine hydrochloride] | 0.194 ± 0.016 |
| CCOC(=O)O[C@]1(C(=O)OCCl)CC[C@H]2[C@@H]3CCC4=CC(=O)C=C[C@]4(C)[C@H]3[C@@H](O)C[C@@]21C [Loteprednol etabonate] | 0.174 ± 0.027 |
| CCCNC(C)C(=O)Nc1ccccc1C (stereo unspecified) [Prilocaine hydrochloride] | 0.1776 ± 0.0016 |
| NS(=O)(=O)c1cc2c(cc1Cl)NCNS2(=O)=O [Hydrochlorothiazide] | 0.201 ± 0.013 |
| Cc1cc2c(s1)Nc1ccccc1N=C2N1CCN(C)CC1 [Olanzapine] | 0.213 ± 0.029 |
| Nc1ccc(C(=O)O)c(O)c1 [4-aminosalicylic acid] | 0.199 ± 0.025 |
| CC(=O)Oc1ccc(C(c2ccc(OC(C)=O)cc2)c2ccccn2)cc1 [Bisacodyl] | 0.19 ± 0.011 |
| CN(Cc1cnc2nc(N)nc(N)c2n1)c1ccc(C(=O)N[C@@H](CCC(=O)O)C(=O)O)cc1 (racemic) [Amethopterin (R,S)] | 0.192 ± 0.033 |
| CC(C(=O)O)c1ccc(C(=O)c2ccccc2)s1 (stereo unspecified) [Tiaprofenic acid] | 0.182 ± 0.009 |
| Nc1c2ccccc2nc2ccccc12 [Aminacrine] | 0.0484 ± 0.00044 |
| CCCC(CCC)C(=O)O [Valproic acid] | 0.202 ± 0.011 |
| Cc1[nH]cnc1CN1CCc2c(c3ccccc3n2C)C1=O [Alosetron hydrochloride] | 0.196 ± 0.017 |
| CN(C)c1nc(N(C)C)nc(N(C)C)n1 [Altretamine] | 0.217 ± 0.015 |
| Cc1nnc(NS(=O)(=O)c2ccc(N)cc2)s1 [Sulfamethizole] | 0.189 ± 0.0042 |
| CCC1=C(C)CN(C(=O)NCCc2ccc(S(=O)(=O)NC(=O)N[C@H]3CC[C@H](C)CC3)cc2)C1=O [Glimepiride] | 0.21 ± 0.012 |
| CC1CC(OC(=O)c2ccccc2O)CC(C)(C)C1 (stereo unspecified) [Homosalate] | 0.194 ± 0.018 |
| CCCN(CCC)C(=O)C(CCC(=O)O)NC(=O)c1ccccc1 (stereo unspecified) [Proglumide] | 0.205 ± 0.018 |
| NCCc1ccc(O)c(O)c1 [Dopamine hydrochloride] | 0.174 ± 0.0035 |
| OCCN1CCN(CCCN2c3ccccc3Sc3ccc(Cl)cc32)CC1 [Perphenazine] | 0.0511 ± 0.001 |

| Structure (SMILES) | growth |
| --- | --- |
| CCN(CC)CCOC(=O)C1(C2CCCCC2)CCCCC1 [Dicyclomine hydrochloride] | 0.144 ± 0.0069 |
| Cc1cc(-c2ccccc2)nnc1NCCN1CCOCC1 [Minaprine dihydrochloride] | 0.185 ± 0.0026 |
| CCC1(C)CC(=O)NC1=O (stereo unspecified) [Ethosuximide] | 0.1866 ± 0.0016 |
| COc1nc(C)nc(Cl)c1NC1=NCCN1 [Moxonidine] | 0.209 ± 0.016 |
| COC(=O)Nc1nc2cc(C(=O)c3cccs3)ccc2[nH]1 [Nocodazole] | 0.186 ± 0.0079 |
| CCN(CC)C(=O)/C(C#N)=C/c1cc(O)c(O)c([N+](=O)[O-])c1 [Entacapone] | 0.138 ± 0.007 |
| CCN(CC)CCOC(=O)C(c1ccccc1)C1CCCCC1 (stereo unspecified) [Drofenine hydrochloride] | 0.156 ± 0.0038 |
| Cc1c(Cl)cccc1Nc1ncccc1C(=O)O [Clonixin Lysinate] | 0.175 ± 0.019 |
| Cn1cnc2c1c(=O)[nH]c(=O)n2C [Theobromine] | 0.206 ± 0.008 |
| COc1cc(N)c(Cl)cc1C(=O)NC1CCN(Cc2ccccc2)CC1 [Clebopride maleate] | 0.2 ± 0.011 |
| CCN1CCN(c2cc3c(cc2F)c(=O)c(C(=O)O)cn3C2CC2)CC1 [Enrofloxacin] | 0.0496 ± 0.00083 |
| Nc1ccn([C@H]2CC[C@@H](CO)O2)c(=O)n1 [Zalcitabine] | 0.204 ± 0.015 |
| COCCOC(=O)C1=C(C)NC(C)=C(C(=O)OC(C)C)C1c1cccc([N+](=O)[O-])c1 (stereo unspecified) [Nimodipine] | 0.169 ± 0.016 |
| C[C@H]1O[C@@H](O[C@H]2[C@@H](O)C[C@H](O[C@H]3[C@@H](O)C[C@H](O[C@H]4CC[C@@]5(C)[C@H](CC[C@@H]6[C@@H]5C[C@@H](O)[C@]5(C)[C@@H](C7=CC(=O)OC7)CC[C@]65O)C4)O[C@@H]3C)O[C@@H]2C)C[C@H](O)[C@@H]1O [Digoxin] | 0.196 ± 0.016 |
| COc1cccc2c1C(=O)c1c(O)c3c(c(O)c1C2=O)C[C@@](O)(C(C)=O)C[C@@H]3O[C@H]1C[C@H](N)[C@H](O)[C@H](C)O1 [Daunorubicin hydrochloride] | 0.0527 ± 0.0011 |
| O=C(CCNNC(=O)c1ccncc1)NCc1ccccc1 [Nialamide] | 0.217 ± 0.034 |
| CC(=O)S[C@@H]1CC2=CC(=O)CC[C@]2(C)[C@H]2CC[C@@]3(C)[C@@H](CC[C@@]34CCC(=O)O4)[C@H]12 [Spironolactone] | 0.1363 ± 0.001 |
| CCN1CCCC1CNC(=O)c1cc(S(N)(=O)=O)ccc1OC (stereo unspecified) [Sulpiride] | 0.221 ± 0.037 |
| COc1ncnc(NS(=O)(=O)c2ccc(N)cc2)c1OC [Sulfadoxine] | 0.195 ± 0.0074 |
| C[C@@H]1C[C@H]2[C@@H]3C[C@H](F)C4=CC(=O)C=C[C@]4(C)[C@@]3(Cl)[C@@H](O)C[C@]2(C)[C@H]1C(=O)COC(=O)C(C)(C)C [Clocortolone pivalate] | 0.21 ± 0.0076 |
